An excerpt weighted towards active compounds, which were near 11% of everything screened.
VP16 counter – Gal4-VP16 reporter inhibition counter-screen. Drosophila S2 Gal4-VP16 UAS-luciferase, luminescence, 20 h. Potency, µM (top dose mostly 53.6 µM), for inactives: at the highest dose activity, negative = inhibition, most hits filed as inhibitors. 310,000 compounds, 3.5% hits. AID 2546;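 further: Gal4-VP16 expression switched on by copper sulfate through the metallothionein promoter; potency means the concentration at half of the fitted maximal effect; on the % scale 0 is the no-effect control and ±100 the full control effect; nearly all actives have a fitted effect of over 50% in size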
RORg inh – ROR gamma (mouse) transcription inhibition; Drosophila S2 Gal4-RORgamma UAS-luciferase reporter, 20 h; AID 2551; 310,000 compounds, 5.4% hits; Potency, µM (doses to about 53.6 µM), for the others: top-dose activity change, negative = inhibition, usual class: inhibitors; further: potency means the concentration at half of the fitted maximal effect; on the % scale 0 is the no-effect control and ±100 the full control effect; nearly all actives have a fitted effect of over 60% in size
Target sequence (P51450 whole entry, looked up, the tested form may be a part): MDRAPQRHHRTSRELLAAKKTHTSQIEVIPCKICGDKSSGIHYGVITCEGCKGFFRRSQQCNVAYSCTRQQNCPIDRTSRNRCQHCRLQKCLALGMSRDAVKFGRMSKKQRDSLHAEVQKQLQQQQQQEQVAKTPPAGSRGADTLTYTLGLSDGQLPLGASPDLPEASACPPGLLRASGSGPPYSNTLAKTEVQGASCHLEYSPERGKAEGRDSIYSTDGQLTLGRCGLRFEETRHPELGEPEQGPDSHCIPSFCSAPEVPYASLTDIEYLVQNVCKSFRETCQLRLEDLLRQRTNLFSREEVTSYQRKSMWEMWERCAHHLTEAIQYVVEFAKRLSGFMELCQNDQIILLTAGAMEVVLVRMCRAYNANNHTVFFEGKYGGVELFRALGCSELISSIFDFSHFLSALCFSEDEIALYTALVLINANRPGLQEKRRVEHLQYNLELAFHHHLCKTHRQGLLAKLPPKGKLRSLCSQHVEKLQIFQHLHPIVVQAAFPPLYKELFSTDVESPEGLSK
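Using a luciferase readout, inhibitors were identified by reduced reporter activity in Drosophila cells coexpressing a copper-inducible Gal4–ROR gamma fusion and UAS-driven Photinus luciferase, incubated 20 hr after 700 uM copper sulfate.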
SW480 rerep – inducers of DNA re-replication in SW480 colon cancer cells; SW480 DNA re-replication, Hoechst DNA content imaging, 48 h; Potency, µM (highest dose often 46.1 µM), for the others: top-dose re-replication activation, most hits filed as activators; 340,000 compounds, 1.8% hits; AID 624297; further: potency means the concentration at half of the fitted maximal effect; % of control where 0% means no effect; nearly all actives have a fitted effect of over 55% in size
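Quantitative HTS format with DMSO vehicle controls; 48 hr drug incubation at 37 C, then 40 min Hoechst staining and scanning imager measurement at 405 nm excitation.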
IL1B secr inh – inhibitors of inflammasome signaling (IL-1 beta secretion); 360,000 compounds, 4.7% hits; AID 743279; THP-1 LPS/ATP IL-1B secretion, AlphaLISA, 16 h; active compounds read low; activity change, % at 57.5 µM; in the data active means activity change below about -50%; inconclusive means mostly about -30% to -49%; further: on the % scale 0 is the no-effect control and ±100 the full control effect
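Secreted IL-1B measured by AlphaLISA bead assay after 16 h compound exposure of THP-1 cells; compounds (final up to 57.5 uM) added 1 h before LPS (250 ng/mL) and ATP (1.25 mM) stimulation; lower signal means less secretion.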
MCF10A rerep – induces DNA re-replication in MCF 10a normal breast cells; MCF 10A DNA re-replication, Hoechst nuclear intensity, 48 h; Potency, µM (series often up to 46.1 µM), for inactives: top-dose activity, positive = re-replication, most hits filed as activators; 350,000 compounds, 2.9% hits; AID 624296; further: potency means the concentration at half of the fitted maximal effect; % of control where 0% means no effect; nearly all actives have a fitted effect of over 50% in size
* hit, by the source's call; [ ] = dose if it differs, or a comment. Unless noted, the call rests on the fitted dose curve; in most records, active means well fitted curve in the direction sought with a large enough effect; inconclusive means small, poorly fitted or top-dose-only effect, or another doubt; inactive means no such curve, though single readings can be large; an effect the other way counts as inactive or inconclusive.

How did O=C(Cc1ccccc1)NCC(=O)N1CCN(c2ccccc2F)CC1 do in these assays?
VP16 counter: -3.6%; RORg inh: 18.0%; SW480 rerep: 0.7%; IL1B secr inh: 15.0; MCF10A rerep: -1.5%

How did CC(=O)OCC1OC(c2cc(C)cc(C)c2)C=CC1OC(C)=O (centres undefined) do in these assays?
VP16 counter: -7.1%[10 µM]; RORg inh: 3.1%[10 µM]

What do the screens show for `O=C(Nc1ccn(CCCNCc2cccc3ccccc23)c(=O)n1)OCc1ccccc1`?
IL1B secr inh: -62.0*

What do the screens show for `CC1=NN(C(=O)Cc2ccc([N+](=O)[O-])cc2)C(O)(C(F)(F)C(F)(F)F)C1` (centres undefined)?
VP16 counter: 5.01µM*; RORg inh: 3.55µM*; SW480 rerep: 159.0%; IL1B secr inh: 71.1; MCF10A rerep: 7.4%

How did O=C(COC(=O)COc1ccc(Cl)cc1)Nc1ncc(Br)s1 do in these assays?
SW480 rerep: -5.3%; IL1B secr inh: 0.6; MCF10A rerep: inconclusive

What do the screens show for `CCC(C)NC(=O)c1ccc2c(Cl)c3c(nc2c1)CCC3` (centres undefined)?
VP16 counter: -6.0%; RORg inh: 12.9%; SW480 rerep: -3.6%; IL1B secr inh: inconclusive; MCF10A rerep: 0.7%

Results for O=C1CCCC2=C1C(c1ccc(Cl)cc1)C1C(=O)c3ccccc3C1=N2 (centres undefined) ?
VP16 counter: -1.4%; RORg inh: -7.1%; SW480 rerep: 14.6µM*; IL1B secr inh: -54.8*; MCF10A rerep: 13µM*

Results for O=C(Nc1cccc2nsnc12)c1cccs1 ?
VP16 counter: 24.1%; RORg inh: inconclusive; SW480 rerep: -1.6%; IL1B secr inh: -19.4; MCF10A rerep: 6.1%

Results for c1cc2c3c(cccc3c1)C(N1CCCCC1)=N2 ?
VP16 counter: -0.3%; RORg inh: inconclusive; SW480 rerep: -3.7%; IL1B secr inh: inconclusive; MCF10A rerep: 2.3%

How did CCN1CCN(S(=O)(=O)c2ccc(Cl)c(C(=O)Nc3cc(Cl)ccc3N3CCOCC3)c2)CC1 do in these assays?
VP16 counter: 1.2%; RORg inh: 0.3%; SW480 rerep: inconclusive; IL1B secr inh: -62.2*; MCF10A rerep: inconclusive

How did COc1ccc(OC)c(NC(=O)Nc2nc(C(N)C(C)C)cs2)c1 (centres undefined) do in these assays?
IL1B secr inh: -63.5*

What do the screens show for `CC(C)CC1=C/C(=C/c2ccc(-c3ccccc3)o2)C(=O)O1`?
VP16 counter: 5.9%; RORg inh: 13.9%; SW480 rerep: 1.7%; IL1B secr inh: 0.0; MCF10A rerep: 25.9µM*

How did COc1ccc2c(CC(=O)OCC(=O)Nc3cccc(C)c3)coc2c1 do in these assays?
SW480 rerep: 1.1%; IL1B secr inh: 2.9; MCF10A rerep: 4.4%

What do the screens show for `COc1ccc(N2Cc3ccccc3C2=O)cc1`?
VP16 counter: inconclusive; RORg inh: -2.0%[1.91 µM]; SW480 rerep: -60.4%; IL1B secr inh: -5.2; MCF10A rerep: -0.2%

Results for CCCCn1c(Cl)nc2c1c(=O)n(C)c(=O)n2C ?
VP16 counter: -0.8%; RORg inh: -6.4%; SW480 rerep: -1.7%; IL1B secr inh: -6.8; MCF10A rerep: -7.8%

How did Cc1ccc(NC(=S)c2ccc3ccccc3n2)c(C)c1 do in these assays?
VP16 counter: 7.94µM*; RORg inh: 2µM*; SW480 rerep: 3.4%; IL1B secr inh: 25.4; MCF10A rerep: 2.0%

Results for CCN1CCN(c2ccc(S(=O)(=O)N3CCCCC3)cc2NC(=O)Cc2ccc(Cl)c(Cl)c2)CC1 ?
SW480 rerep: inconclusive; IL1B secr inh: -59.6*; MCF10A rerep: inconclusive

How did C[C@H](CO)N1C[C@H](C)[C@H](CN(C)C(=O)Nc2cccc(C(F)(F)F)c2)OCc2cnnn2CCCC1=O do in these assays?
IL1B secr inh: 4.2

Results for CS(=O)(=O)c1ccccc1-c1nnc(NC(=O)CCS(=O)(=O)c2ccc(Cl)cc2)o1 ?
SW480 rerep: 2.0%; IL1B secr inh: 9.8; MCF10A rerep: 102.6%

What do the screens show for `CCOc1cc(NC(=S)NCC2CCCO2)c(OCC)cc1NC(=O)c1ccc(C)cc1` (centres undefined)?
VP16 counter: 3.98µM*; RORg inh: 3.16µM*; SW480 rerep: -6.8%; IL1B secr inh: 13.3; MCF10A rerep: 15.3%

Results for COc1ccc(Cl)cc1NC(=O)Cn1c(C)csc1=O ?
SW480 rerep: -3.6%; IL1B secr inh: 0.0; MCF10A rerep: 1.3%

What do the screens show for `O=C(NCc1ccc(Cl)nc1)c1csc([C@@H]2C[C@H](O)[C@@H](CO)O2)n1`?
IL1B secr inh: 36.0

How did CCCCC[C@]12Cc3ccccc3C(O1)c1c(cc(C)oc1=O)O2 do in these assays?
VP16 counter: -4.7%[10 µM]; RORg inh: -8.4%[10 µM]

What do the screens show for `COc1ccc(NC(=O)CCSc2nnnn2C)cc1`?
VP16 counter: -22.9%; RORg inh: -5.3%; SW480 rerep: -4.7%; IL1B secr inh: -2.5; MCF10A rerep: 2.1%

Results for Cc1cccc(N2C(=O)c3cccc4c(N(C)CCO)ccc(c34)C2=O)c1 ?
VP16 counter: -24.0%; RORg inh: 1.26µM*; SW480 rerep: inconclusive; IL1B secr inh: 34.4; MCF10A rerep: inconclusive

How did S=c1[nH]ncn1/N=C/c1ccc(Br)cc1 do in these assays?
VP16 counter: 3.98µM*; RORg inh: 2.24µM*; SW480 rerep: -4.7%[9.22 µM]; IL1B secr inh: -20.9; MCF10A rerep: 9.7%

Results for O=C(CSc1nc2ccc(N3CCOCC3)cc2c(=O)n1CCc1ccccc1)NCC1CCCO1 (centres undefined) ?
VP16 counter: 12.6µM*; RORg inh: 5.62µM*; SW480 rerep: 28.7%; IL1B secr inh: -11.1; MCF10A rerep: 23.1µM*

Results for COc1ccc(NC(=O)Cc2nnc(SCC(=O)NC3CCCC3)n2C)cc1 ?
VP16 counter: 2.9%; RORg inh: 18.6%; SW480 rerep: -1.5%; IL1B secr inh: 12.1; MCF10A rerep: -7.1%

Results for Cc1ccccc1NC(=S)N(Cc1ccccc1)Cc1cccnc1 ?
VP16 counter: 22.1%; RORg inh: inconclusive; SW480 rerep: 2.6%; IL1B secr inh: -60.2*; MCF10A rerep: 4.5%

Source: PubChem BioAssay (National Center for Advancing Translational Sciences (NCATS))
